Compound activity: PubChem BioAssay, National Center for Advancing Translational Sciences (NCATS)
IP6K1 inhibitor – Primary qHTS assay for small molecule inhibitors of Inositol hexaphosphate kinase 1 (IP6K1); Inositol hexakisphosphate kinase 1 (Homo sapiens), Q92551; IP6K1 kinase, ADP-Glo luminescence, 2 h; hits give low values; activity change, % (series mostly up to about 58 µM); 0.81% of 140,000 active; in the data active = activity change below about -25%; note: % is set by controls: 0 for no effect and ±100 for the full control effect
Target sequence (Q92551 whole entry, looked up): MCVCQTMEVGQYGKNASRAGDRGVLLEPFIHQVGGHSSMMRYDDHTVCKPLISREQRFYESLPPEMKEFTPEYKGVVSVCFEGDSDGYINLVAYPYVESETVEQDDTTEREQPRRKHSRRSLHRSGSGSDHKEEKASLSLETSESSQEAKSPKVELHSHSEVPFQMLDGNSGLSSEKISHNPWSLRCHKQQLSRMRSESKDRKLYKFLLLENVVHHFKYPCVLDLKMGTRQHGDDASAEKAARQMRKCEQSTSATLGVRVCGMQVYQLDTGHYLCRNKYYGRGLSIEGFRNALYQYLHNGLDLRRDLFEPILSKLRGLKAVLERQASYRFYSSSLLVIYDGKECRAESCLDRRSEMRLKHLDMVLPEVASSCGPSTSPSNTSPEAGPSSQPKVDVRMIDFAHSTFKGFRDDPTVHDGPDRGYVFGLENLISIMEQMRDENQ
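ADP-Glo luminescence measures ADP made by human IP6K1 during a 2 h RT reaction with ATP/IP6 (mix at 1.3 mM/130 uM); top library doses 57.5 and 19.1 uM final.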
SNCA viab count – GF-AFC viability counterscreen for inhibitors of alpha-synuclein gene (SNCA) expression. Potency, µM (titrated, usually from 57.1 µM), for the others: at the highest dose activity change, negative = cytotoxicity, usual class: cytotoxic. HEK-293-SNCA-luc viability, GF-AFC fluorescence, 24 h. AID 1671193, 2021. 0.12% of 150,000 active;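 note: potency is the fitted concentration of half-maximal effect; 0% = DMSO-treated cells and -100% = medium-only wells without cells; nearly all actives have a fitted effect of over 30% in size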
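Cytotoxicity counterscreen: after 24 h compound treatment of genome-edited SNCA-luciferase HEK-293 cells, live-cell protease substrate GF-AFC read by fluorescence after 30 min; activity scaled between DMSO (0%) and medium-only (-100%), curves Hill-fitted.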
SNCA expr inh – Primary qHTS assay for inhibitors of alpha-synuclein gene (SNCA) expression. HEK-293 SNCA-luciferase knock-in, luminescence, 24 h. Potency, µM (highest dose often 57.2 µM), without a hit: top-dose activity change, negative = inhibition, actives largely listed as inhibitors. 0.17% of 140,000 active;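 note: potency is the fitted concentration of half-maximal effect; plate controls were DMSO cells for no effect and cell-free wells for full effect; nearly all actives have a fitted effect of over 45% in size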
KDM5B inh – Primary screen for KDM5B Histone Demethylases FDH-coupled qHTS | AID 1347165, 2019 | KDM5B demethylase, FDH-coupled NADH fluorescence (FDH is formaldehyde dehydrogenase) | Lysine-specific demethylase 5B (Homo sapiens), Q9UGL1 | 2.6% of 220,000 active | Potency, µM (doses to about 57.7 µM), hits mostly inhibitors; note: potency is the fitted concentration of half-maximal effect; 0% is about no effect; nearly all actives have a fitted effect of over 70% in size
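Inhibition is measured as reduced NADH fluorescence generation from FDH coupling to formaldehyde release. Truncated KDM5BΔAP at 200 nM final acts on H3K4me3 peptide (12.5 µM in substrate mix) in pH 7.5 HEPES buffer with Tween-20, 30 min, room temperature.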
The depositor's hits bear a star; [ ] = remark or other dose. Sampled rows, rich in hits. Any-hit rate of the full collection: about 3%. Unless noted, calls come from the whole dose curve; as a rule, active = well fitted curve in the direction sought with a large enough effect; inconclusive = small, poorly fitted or top-dose-only effect, or another doubt; inactive = no such curve, though single readings can be large; an effect the other way counts as inactive or inconclusive.

For Cc1ccc(NC(=O)Nc2ccc(C)n(CC(=O)Nc3ccccc3)c2=O)cc1 the results were IP6K1 inhibitor -1, SNCA viab count 12%, SNCA expr inh 88% and KDM5B inh inconclusive.
`COc1ccc(CNC(=O)c2cc(Nc3ccccc3C)nc3ccccc23)cc1` gave IP6K1 inhibitor 0, SNCA viab count 4%, SNCA expr inh -14% and KDM5B inh inactive.
`COc1ccccc1-c1ccc(C(=O)N2CCC(N[S+](=O)([O-])c3cccs3)CC2)cc1` gave IP6K1 inhibitor 4, SNCA viab count 4%[12.5 µM] and SNCA expr inh -3%.
Cc1ccc(Cn2c(-c3cccc(Cl)c3)nc(C)c(CCO)c2=O)cc1 was read as IP6K1 inhibitor 0, SNCA viab count 5%, SNCA expr inh 0% and KDM5B inh inconclusive.
Screening O=C(CNC(=O)c1cccc(-c2ccc(C(F)(F)F)cc2)c1)NCC1CC1 returned IP6K1 inhibitor -2, SNCA viab count 9%[12.5 µM] and SNCA expr inh 33%.
CNC(=O)c1cc(C2CC2)nc2onc(C3CCN(C(=O)c4ccc(C)cc4)C3)c12 (stereo unspecified) was read as IP6K1 inhibitor -4.
For Cc1ccc(-c2cc3c(=O)n(CC(O)c4ccc(C)c(C)c4)ccn3n2)c(C)c1 (stereo unspecified) the results were IP6K1 inhibitor 0, SNCA viab count -10%, SNCA expr inh -21% and KDM5B inh 35µM*.
Screening COCCNC(=O)c1ccc2c(c1)N(C)C(CC(=O)N1CCCOCC1)CO2 (stereo unspecified) returned IP6K1 inhibitor 4, SNCA viab count -3%, SNCA expr inh 3% and KDM5B inh 32µM*.
CSc1ccc(-c2cccc(CN3CCC(N[S+](C)(=O)[O-])CC3)c2)cc1 was read as IP6K1 inhibitor 5.
`O=C(NCCN1CCCCC1)C1(CCO)CCN(c2ncccn2)C1` (stereo unspecified) gave IP6K1 inhibitor -8, SNCA viab count -7%, SNCA expr inh 9% and KDM5B inh 25µM*.
Screening Cc1ccccc1NC(=O)N1CCC(N2CCCC(C(=O)N3CCCC3)C2)CC1 (stereo unspecified) returned IP6K1 inhibitor 16, SNCA viab count -4%, SNCA expr inh -15% and KDM5B inh 22µM*.
For Cc1cc(C)c(CNC(=O)c2nc(-c3ccc(CN(C)C)cc3)cc3c2ccn3C(C)C)c(=O)[nH]1 the results were IP6K1 inhibitor -8, SNCA viab count inconclusive, SNCA expr inh -6% and KDM5B inh 28µM*.
COc1ccccc1-c1nc(C2CC(=O)N(C3CCCCC3)C2)no1 (stereo unspecified) was read as IP6K1 inhibitor 0, SNCA viab count 5%, SNCA expr inh 39% and KDM5B inh 20µM*.
For Cc1ccccc1-c1[nH]nc2ncc(-c3ccsc3)nc12 the results were IP6K1 inhibitor 21, SNCA viab count -23%[87.6 µM], SNCA expr inh -33%[87.6 µM] and KDM5B inh 32µM*.
`CC(NC(=O)C1CCN(c2nccc(Nc3ccccc3Cl)n2)CC1)c1ccc(F)cc1` (stereo unspecified) gave IP6K1 inhibitor -4, SNCA viab count -30% and SNCA expr inh inconclusive.
CCOCC(=O)N1CCC(Oc2ncccc2C(=O)N2CCCCC2)C1 (stereo unspecified) was read as IP6K1 inhibitor 15, SNCA viab count 2%, SNCA expr inh 2% and KDM5B inh inactive.
Cc1nc(C2(C)CCN(C(=O)c3ccc(Cc4c(C)noc4C)o3)CC2)no1 was read as IP6K1 inhibitor -9, SNCA viab count -4%, SNCA expr inh -10% and KDM5B inh inactive.
For Cc1cc2cc(-c3c(C)noc3C)nc(Nc3ccc(Cl)cc3)c2o1 the results were IP6K1 inhibitor 16, SNCA viab count -15%[87.6 µM], SNCA expr inh -13%[87.6 µM] and KDM5B inh 22µM*.
For COCCNc1ncccc1-c1noc([C@@H]2CCCN2Cc2ccncc2)n1 the results were IP6K1 inhibitor 15, SNCA viab count -15%[87.6 µM], SNCA expr inh 10%[87.6 µM] and KDM5B inh 28µM*.
Screening COc1ccccc1-c1cc2c(ccn2C)c(C(=O)NCCc2cnc[nH]2)n1 returned IP6K1 inhibitor 1, SNCA viab count -12%[87.6 µM], SNCA expr inh 23%[87.6 µM] and KDM5B inh 40µM*.
COc1ccc(-c2ccnc(N[C@H]3CO[C@H]4[C@@H]3OC[C@@H]4NS(=O)(=O)c3cccs3)n2)cc1 was read as IP6K1 inhibitor -7, SNCA viab count -1%, SNCA expr inh -7% and KDM5B inh 14µM*.
For COCCn1c(C)nnc1-c1cc(-c2ccc(OC)c(OC)c2)ccn1 the results were IP6K1 inhibitor -9, SNCA viab count 4%[87.6 µM], SNCA expr inh 31%[87.6 µM] and KDM5B inh 32µM*.
Screening COc1ccccc1-c1nccc2c(=O)cc(N3CCOCC3)oc12 returned IP6K1 inhibitor -11, SNCA viab count -18%[87.6 µM], SNCA expr inh 23%[87.6 µM] and KDM5B inh inconclusive.
`Cc1cccc(C(=O)NC2CCN(c3cc(-c4cccs4)[nH]n3)C2)c1` (stereo unspecified) gave IP6K1 inhibitor 4, SNCA viab count -2%, SNCA expr inh -12% and KDM5B inh 11µM*.
`CC(C)c1ccc(CC(=O)N2CCCc3ncc(C(=O)Nc4cccc(Cl)c4)cc32)cc1` gave IP6K1 inhibitor 7, SNCA viab count inconclusive, SNCA expr inh inconclusive and KDM5B inh 28µM*.
For Cc1nc2ncccn2c1C(=O)N[C@H]1[C@H]2CCO[C@H]2[C@@H]1N(C)C the results were IP6K1 inhibitor -1, SNCA viab count 3%, SNCA expr inh 7% and KDM5B inh 32µM*.
For COCCn1cnc2ccc(-c3ccnn3C)nc2c1=O the results were IP6K1 inhibitor 10, SNCA viab count 14%[87.6 µM], SNCA expr inh -1%[87.6 µM] and KDM5B inh 35µM*.
Screening N#Cc1ccccc1-c1ccc(-c2cn(Cc3nnc4ccccn34)nn2)o1 returned IP6K1 inhibitor -6, SNCA viab count 4%, SNCA expr inh -21% and KDM5B inh 28µM*.
O=C(NCC(F)(F)F)C1CCN(c2ccnc3ccnn23)CC1 was read as IP6K1 inhibitor 8, SNCA viab count 8%[87.6 µM] and SNCA expr inh 3%[87.6 µM].
Screening Cc1cccc(N2CCN(C(=O)CN3CC4(CCCCC4)CC3=O)CC2)n1 returned IP6K1 inhibitor 0, SNCA viab count -4%, SNCA expr inh 21% and KDM5B inh 32µM*.
Screening N#Cc1ccc(C(=O)NC2CCN(c3cc(-c4ccc(Cl)cc4)[nH]n3)C2)cc1 (stereo unspecified) returned IP6K1 inhibitor 11, SNCA viab count -7%, SNCA expr inh -3% and KDM5B inh inconclusive.
CN1CCC(NC(=O)C(C)(C)Oc2nn(Cc3cccc(Cl)c3)c3ccccc23)CC1 was read as IP6K1 inhibitor 14, SNCA viab count inconclusive, SNCA expr inh inconclusive and KDM5B inh inconclusive.
`CC(=O)Nc1ccc(CN2CCC3(CC2)CC(=O)c2ccccc2O3)cc1` gave IP6K1 inhibitor 1, SNCA viab count -4%, SNCA expr inh 40% and KDM5B inh 22µM*.
